Screening data: PubChem BioAssay, SRMLSC
Spn DPM-DC inh: S. pneumoniae DPM-DC inhibitors, primary screen, biochemical, PK/LDH-coupled NADH fluorescence; diphosphomevalonate decarboxylase (Streptococcus pneumoniae D39); purified DPM-DC; calls only at 10 µM; actives 0.49% (n = 65,000); AID 556, 2006;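 active = the 320 compounds with the highest percent inhibition in the single-dose primary screen, excluding strongly autofluorescent ones, cut at about 32% in these data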;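 note: kinetic rate of NADH fluorescence loss reporting ADP formed by the decarboxylase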
NADH coupling: inhibitors of PK/LDH coupling enzymes, profiling panel, artefact control, biochemical, MLSMR library; coupled PK/LDH NADH assays, four targets; IC50, µM (top dose mostly 10 µM), for inactives: at the top dose inhibition; actives 0.02% (n = 65,000);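 active = single-dose screening hits from any of four coupled enzyme assays that gave an IC50 when retested across doses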;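 note: the DPM-DC format reads NADH fluorescence rather than 340 nm absorbance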
Spn MK inh: S. pneumoniae MK inhibitors, primary screen, biochemical, PK/LDH-coupled NADH absorbance; purified MK, PK/LDH-coupled NADH absorbance 340 nm; inhibition, % at 10 µM; actives 0.48% (n = 65,000); AID 555, 2006;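 active = ranked among the strongest by inhibition in the single 10 µM screen, a fixed top-ranked set picked for dose follow-up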
Abs 340nm: compound light absorbance at 340 nm, profiling panel, artefact control, biochemical, MLSMR library, data from PS, PMK, MK assays; compound absorbance at 340 nm, fold over control; fold change at 10 µM; 65,000 tested, under 10 active; AID 708, 2007;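 active = at 10 µM dose, initial 340 nm absorbance at least 2 fold that of control wells; inactive = change under 2 fold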;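 note: initial absorbance extrapolated from kinetic A340 decline of NADH oxidation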
Fluor 339 460: intrinsic fluorescence of library compounds, ex339/em460 – biochemical, MLSMR library, data from DPM-DC assay, artefact control, profiling panel. fluorescence fold increase at 10 µM. compound autofluorescence, ex339/em460 nm, NADH buffer; active compounds read high; 1 = no-compound wells, NADH background. AID 709, 2007. actives 5.5% (n = 65,000);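 active = at 10 µM, mean starting fluorescence two-fold or more over control wells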;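 note: signal is the first read of a kinetic run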
PMK inhibit: S. pneumoniae PMK inhibitors, primary screen, biochemical, mevalonate pathway, pilot trial included; phosphomevalonate kinase (Streptococcus pneumoniae D39); inhibition, % at 10 µM; AID 539, 2006; actives 0.49% (n = 65,000); purified PMK, PK/LDH-coupled NADH absorbance 340 nm;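 active = top-ranked compounds by inhibition in the single 10 µM screen, taking a fixed number of the strongest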;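 note: 0% = full reaction with DMSO carrier and 100% = background rate without enzyme reaction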
The depositor's hits bear a star; i = inactive; · = no result given; + = active, no number. This is a sample that favours compounds with a hit; in the whole collection about 6.3% have one here.

SMILES	Spn DPM-DC inh	NADH coupling	Spn MK inh	Abs 340nm	Fluor 339 460	PMK inhibit
Cc1nc2ccc3nc(NC(=O)c4ccc5c(c4)OCCO5)sc3c2s1	i	7%	3	1	3.5*	18
O=C(CSc1cc(Cl)ccc1Cl)NCC1CCCO1 (stereo not given)	i	8%	0	1	1.1	25*
COC(=O)/C(=C1/Oc2cc3c(cc2S1)OCO3)C(F)(F)F	i	11%	8	1.1	2.2*	13
N#Cc1nc(COc2ccccc2)oc1NCCCn1ccnc1	i	2%	4	0.99	1.1	2
Cc1cc(C(=O)Nc2sc3c(c2C#N)CCC(C)C3)cs1 (stereo not given)	i	8%	16	1	2*	8
Cc1ccc(OCc2nc(C#N)c(N3CCN(Cc4ccccc4)CC3)o2)cc1	i	3%	6	1	1.1	3
Cc1ccccc1-c1coc2cc(O)ccc2c1=O	·	9%	8	1.2	3.9*	10
N#Cc1nc(-c2ccccc2F)oc1NC1CCCCC1	·	2%	3	1.1	2.1*	0
Cc1nc2n(n1)C(c1ccccc1)C1=C(CC(c3ccco3)CC1=O)N2 (stereo not given)	i	0%	0	1.1	1.6	0
Cc1c(C)c2cc(Cl)c(O)c(CN(C)C)c2oc1=O	·	4%	8	1.1	2.3*	0
CCCN1C(=O)c2cc(C(=O)O)ccc2C1O (stereo not given)	i	6%	38	1	1	1
Brc1ccc(-c2cnc(-c3cccs3)o2)cc1	·	5%	2	1.1	5*	7
COC(=O)C1=C2SC(C)C(=O)N2C(N)=C(C#N)C1c1ccc(OC)c(OC)c1 (stereo not given)	i	2%	0	1.1	0.84	5
CCOc1cc2[nH]c(=O)n(CC3CCC(C(=O)NC4CCCCC4)CC3)c(=O)c2cc1OCC (stereo not given)	i	5%	9	1.1	1.3	6
COC(=O)Sc1nnc(-c2ccc(Br)cc2)o1	+	20µM*	5	1.1	1.5	16
COc1ccc(-c2nc(C#N)c(NC(C)c3ccccc3)o2)cc1OC (stereo not given)	·	6%	5	1	3.9*	6
COC(=O)c1ccc(Oc2c(C)oc3c(CN4CCN(C)CC4)c(O)ccc3c2=O)cc1	·	9%	5	1.1	3.8*	13
COCCNC(=O)C(c1ccc(C)o1)N(C(=O)c1snc(C(N)=O)c1N)c1cccc(C)c1 (stereo not given)	i	15%	7	1	2.5*	16
CCc1cc2c(=O)c(-c3nc4ccccc4[nH]3)coc2cc1OC(=O)N1CCOCC1	+	5%	0	1	1.3	6
CCc1c(-c2ccccc2)nc2nc(C)c(C)nn12	·	3%	5	1.1	2.1*	0
COc1ccc(-c2nc(C#N)c(NCc3ccccc3Cl)o2)cc1OC	·	13%	9	1	4*	17
CCOC(=O)Oc1ccc2oc(=O)cc(C)c2c1	i	4%	9	1	1.1	2
O=C(Nc1ccc2c(c1)oc1ccccc12)c1ccc2c(c1)OCO2	i	13%	11	1.1	1.9	9
CC(=O)c1cccc(NC(=O)Nc2cccnc2)c1	+	18%	1	1	0.45	3
Cc1ccc2[nH]c(C)c(CN(C)C3CCN(C)CC3)c(=O)c2c1	i	2%	0	0.98	1.1	6
N#CCCS(=O)(=O)c1nnnn1-c1ccccc1	i	6%	0	1	1	15
COC(=O)c1ccc(OCC(O)CN(CC(C)C)CC(C)C)cc1 (stereo not given)	i	5%	5	0.99	1.1	9
Cc1cc(N)n2ncc(-c3ccccc3)c2n1	i	7%	7	1.2	1.7	0
Cc1ccc(S(=O)(=O)N2CCN(C(=O)CN3CCOCC3)C2c2ccccc2)cc1 (stereo not given)	i	3%	4	0.98	1.1	6
